Results on 5 compounds are retold here after PubChem BioAssay.

Results filed as inconclusive are left out. The source made the active and inactive calls.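 The calls were made as follows, unless noted: active = percent response above 42, roughly 3 SD of non-fluorescent test compounds; inactive = the rest.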

Experiment [1] can be described thus: rapamycin-like changes in RPL19A-GFP expression – cell-based, S. cerevisiae, multiplex flow cytometry, primary screen (AID 1862; in the data active = percent of DMSO control GFP below about 86%;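 also: lower values mimic rapamycin by blocking the RPL19A rise seen in DMSO cells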). The note with it: S. cerevisiae RPL19A-GFP strain, flow cytometry fluorescence, 3 h; at 10 µM; stronger effect = lower value.
Experiment [2] is described as follows: TOR pathway GLN3 branch reporter MEP2-GFP changes – S. cerevisiae, multiplex flow cytometry, primary screen (AID 1867;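 active = GFP response, as percent of the DMSO control, above the screen-wide mean plus 3 SD, about 139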;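 also: median GFP channel fluorescence of barcode-gated MEP2-GFP cells measured by flow cytometry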). The note with it: S. cerevisiae MEP2-GFP strain, 3 h, at 10 µM, stronger effect = higher value, 100% means same as DMSO wells.
Experiment [3] in a line: TOR pathway RTG branch CIT2 reporter changes – S. cerevisiae, GFP fusion, multiplex flow cytometry, primary screen (AID 1870;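 active = percent response above a set limit, the screen-wide mean plus 3 SD, cut at about 130% in these data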;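 also: barcoded CIT2-GFP strain pooled with four other GFP strains with rapamycin as positive control; median GFP fluorescence per well over plate mean of DMSO wells so 100% = DMSO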). To be noted: S. cerevisiae CIT2-GFP expression, 3 h, at 10 µM, stronger effect = higher value.
Experiment [4] in a line: TOR pathway LAP4-GFP level changes – S. cerevisiae, multiplex flow cytometry, primary screen (AID 1873;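 active = GFP signal, as percent of the solvent control, above the screen mean plus 3 SD, about 149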). To be noted: S. cerevisiae LAP4-GFP expression, 3 h, at 10 µM, stronger effect = higher value.
Experiment [5] can be described thus: yeast AGP1-GFP level changes, GLN3 branch – cell-based, multiplex flow cytometry, S. cerevisiae, primary screen (AID 1887;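 active = GFP signal above the screen-wide mean plus 3 SD, that is over about 124.5% of the solvent control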;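 also: AGP1-GFP fusion strain of S. cerevisiae within a five-strain barcoded multiplex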). The note with it: 3 h, at 10 µM, stronger effect = higher value.
Experiment [6] in a line: reduced mouse 2C T cell binding to pMHC/ICAM-1 vesicles – MLPCN validation set, flow cytometry, LFA-1/ICAM-1 modulator project, pilot screen (AID 2523;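 active = response below a set limit, under 55% cells CD8-positive and vesicle-bound, and CD8 cells' 90th-percentile brightness under 279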;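 as to vesicle binding response: mean PE anti-B7-1 fluorescence of CD8+ cells relative to row control; 100% = QL9-loaded vesicles with DMSO vehicle in the same plate row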). The note with it: 2C mouse CD8+ T cells, at 7 µM, stronger effect = lower value; double positive events: measured here: CD8+/vesicle+ event percentage.
The target of experiment [7] is Integrin beta-1 (Homo sapiens) + Integrin alpha-4 (Homo sapiens) (UniProt P13612+P05556). The experiment is described as follows: alpha4beta1 integrin LIBS antibody binding reduction – U937 cells, HUTS-21 mAb, flow cytometry, validation set, VLA-4 allosteric modulator project, pilot screen (AID 2674;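 active = inhibition above 50%, about 3 SD of the validation set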;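 also: antibody binding induced by the VLA-4 ligand LDV present at three times its Kd; 0% = LDV ligand with antibody and no compound and 100% = antibody without LDV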). To be noted: HUTS-21 LIBS mAb binding, at 6.7 µM, stronger effect = higher value, binding induced by LDV ligand.

The nature of experiment [8]: calorie-restriction mimetic ROS inhibitors, yeast – validation compound set, pilot screen (AID 2706;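 active = superoxide response below 65% of plate, a cut near 3 SD across the whole screen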;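 also: yeast exposed to compound for one week at 30 degrees C before staining; 100% = mean of all compound wells on the same plate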). To be noted: S. cerevisiae aging, superoxide DHE fluorescence; at 10 µM; stronger effect = lower value.
Experiment [9] addresses Beta-adrenergic receptor kinase 1 (Homo sapiens) (UniProt P25098). The experiment can be described thus: GRK2 binders displacing RNA aptamer, biochemical, validation, human GRK2, bead flow cytometry (AID 488806;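 active = aptamer binding inhibition above 30%, about 3 SD of noise from non-fluorescent compounds; inactive = inhibition at or below 30%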). To be noted: bead-bound GRK2, FAM-aptamer displacement, at 10 µM, stronger effect = higher value.
The target of experiment [10] is Beta-2 adrenergic receptor (Homo sapiens) (UniProt P07550). The experiment can be described thus: agonist-induced loss of surface beta2AR – cell-based, FAP fluorogen, flow cytometry, validation set, pilot screen (AID 504459).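 Also: agonist-driven loss of surface beta2AR via internalization measured by FAP dye flow cytometry.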 To be noted: Am2.2-beta2AR cells, at 10 µM, stronger effect = higher value.
The target in experiment [11] is AP-2 complex subunit beta (Homo sapiens) (UniProt P63010). The experiment is described as follows: beta-arrestin/AP2 interaction blockers – biochemical, validation set, GST-AP2 beads, flow cytometry, pilot screen (AID 504541;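 active = inhibition above 54%, about 3 SD of non-fluorescent compounds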;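 also: AP2 carries R879A mutation and is captured from E. coli lysate; bead-bound FITC arrestin peptide fluorescence measuring arrestin peptide binding to AP2; 0% = DMSO wells and 100% = excess unlabeled arrestin peptide control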). The note with it: FITC arrestin peptide, at 10 µM, stronger effect = higher value, AP2 beta2 appendage fragment, R879A mutant.
The nature of experiment [12]: cytosolic pH regulators acting via V-ATPase – S. cerevisiae, pHLuorin, HTS validation (AID 504600; in the data active = response above about 15%;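 also: plate controls were DMSO for no effect and reference compound for full effect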). To be noted: V-ATPase proton transport, at 10 µM, stronger effect = higher value.
Experiment [13] has as its system anti-desmoglein-3 scFv antibody binding to human DSG3. The experiment is described as follows: blockers of pathogenic pemphigus antibody–desmoglein-3 binding – biochemical, validation compound set, bead-based, flow cytometry, pilot screen (AID 588368;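 active = binding below the plate cutoff, the plate median minus 3 SD, with a reading above zero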;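 also: signal is the median channel fluorescence of bead-bound GFP antibody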). The note with it: Protein G beads, DSG3-Fc, scFv-GFP binding, at 10 µM, stronger effect = lower value.
A short description of experiment [14]: Nile Red efflux blockade in pump-expressing yeast – validation compound set, multiplex, phenotypic, pilot screen (AID 588506;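 active = efflux inhibition above 0.42, the validation set average plus 4 SD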;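 also: Nile Red retained in cells so higher fluorescence means more efflux inhibition; 0 = negative control wells and 1 = enniatin B 25 µM full block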). The note with it: S. cerevisiae pump-expressing triplex, Nile Red efflux flow cytometry; at 10 µM; stronger effect = higher value; the pumps come from Candida albicans.
For experiment [15], the target named is ATP-binding cassette sub-family B member 6 (Homo sapiens) (UniProt Q9NP58). The experiment can be described thus: blockers of ABCB6-driven porphyrin uptake – K562-ABCB6 cells, flow cytometry, validation set, pilot screen (AID 588550;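 active = inhibition above the screen-wide mean plus 3 SD, about 51%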;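 also: 0% = DMSO wells and 100% = benzethonium chloride 70 µM positive control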). To be noted: K562-ABCB6 porphyrin accumulation, 1 h, at 10 µM, stronger effect = higher value.
Experiment [16] can be described thus: AML differentiation inducers, ER-HoxA9 marrow cells – cell-based, GFP/MAC1 double positive, flow cytometry, validation set, primary screen (AID 588685;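 active = differentiation response of at least 50%, scaled between solvent and reference control, from cells with both markers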;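 also: compound exposure lasts four days before antibody staining and flow analysis; 0% = DMSO wells and 100% = 5 µM fulvestrant positive control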). To be noted: stronger effect = higher value, normalized: vehicle 0, fulvestrant 100.

Sequence of Beta-2 adrenergic receptor (Homo sapiens) (P07550 whole entry, looked up): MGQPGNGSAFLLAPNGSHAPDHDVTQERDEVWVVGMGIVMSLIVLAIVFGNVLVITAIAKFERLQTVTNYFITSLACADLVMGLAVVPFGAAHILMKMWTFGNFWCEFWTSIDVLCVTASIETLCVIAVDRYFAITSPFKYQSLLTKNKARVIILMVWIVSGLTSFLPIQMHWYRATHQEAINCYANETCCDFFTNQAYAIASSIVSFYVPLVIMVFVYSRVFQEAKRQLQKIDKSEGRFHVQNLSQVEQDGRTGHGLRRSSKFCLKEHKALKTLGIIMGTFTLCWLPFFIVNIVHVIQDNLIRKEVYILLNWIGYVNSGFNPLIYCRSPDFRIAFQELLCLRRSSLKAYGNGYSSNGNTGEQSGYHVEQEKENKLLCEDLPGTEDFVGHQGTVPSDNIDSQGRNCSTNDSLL
Sequence of ATP-binding cassette sub-family B member 6 (Homo sapiens) (Q9NP58 whole entry, looked up): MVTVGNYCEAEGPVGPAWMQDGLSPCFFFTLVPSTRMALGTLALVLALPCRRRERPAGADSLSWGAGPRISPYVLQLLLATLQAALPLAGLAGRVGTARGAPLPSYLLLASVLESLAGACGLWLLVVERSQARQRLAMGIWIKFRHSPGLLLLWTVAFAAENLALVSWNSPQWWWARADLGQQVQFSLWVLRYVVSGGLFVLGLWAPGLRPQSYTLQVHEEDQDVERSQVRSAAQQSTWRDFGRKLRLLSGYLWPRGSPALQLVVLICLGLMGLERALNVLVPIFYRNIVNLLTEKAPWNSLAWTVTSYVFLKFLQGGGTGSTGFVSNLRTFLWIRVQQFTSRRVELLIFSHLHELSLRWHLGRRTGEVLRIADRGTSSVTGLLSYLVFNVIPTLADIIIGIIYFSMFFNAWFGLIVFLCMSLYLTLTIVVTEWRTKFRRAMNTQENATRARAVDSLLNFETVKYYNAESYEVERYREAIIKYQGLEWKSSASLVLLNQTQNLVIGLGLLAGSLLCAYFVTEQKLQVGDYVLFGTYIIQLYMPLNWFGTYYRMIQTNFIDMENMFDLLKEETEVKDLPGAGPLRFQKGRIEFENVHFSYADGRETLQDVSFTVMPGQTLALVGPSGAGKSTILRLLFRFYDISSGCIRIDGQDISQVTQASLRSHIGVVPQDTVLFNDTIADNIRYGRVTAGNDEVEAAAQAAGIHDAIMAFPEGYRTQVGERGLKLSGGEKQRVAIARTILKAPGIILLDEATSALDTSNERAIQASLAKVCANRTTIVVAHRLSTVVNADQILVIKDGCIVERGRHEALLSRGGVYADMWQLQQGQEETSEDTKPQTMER
Sequence of Beta-adrenergic receptor kinase 1 (Homo sapiens) (P25098 whole entry, looked up): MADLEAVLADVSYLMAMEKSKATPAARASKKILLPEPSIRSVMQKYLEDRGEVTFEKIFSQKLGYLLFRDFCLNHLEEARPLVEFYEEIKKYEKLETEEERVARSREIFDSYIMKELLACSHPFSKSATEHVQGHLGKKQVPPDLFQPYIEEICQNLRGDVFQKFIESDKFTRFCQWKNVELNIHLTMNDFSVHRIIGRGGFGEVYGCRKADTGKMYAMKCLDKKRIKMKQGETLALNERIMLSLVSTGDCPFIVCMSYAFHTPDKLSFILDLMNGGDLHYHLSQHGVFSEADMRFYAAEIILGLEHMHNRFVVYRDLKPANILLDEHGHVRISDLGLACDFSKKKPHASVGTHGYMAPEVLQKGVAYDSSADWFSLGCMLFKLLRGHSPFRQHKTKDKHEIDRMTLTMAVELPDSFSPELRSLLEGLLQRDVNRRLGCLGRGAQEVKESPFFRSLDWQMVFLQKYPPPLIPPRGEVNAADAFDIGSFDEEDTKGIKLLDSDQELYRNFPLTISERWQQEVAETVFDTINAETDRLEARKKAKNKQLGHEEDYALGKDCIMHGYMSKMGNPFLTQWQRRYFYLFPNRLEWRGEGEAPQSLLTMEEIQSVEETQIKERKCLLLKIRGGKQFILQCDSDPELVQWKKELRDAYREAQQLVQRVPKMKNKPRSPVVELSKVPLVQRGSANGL
Sequence of Integrin beta-1 (Homo sapiens) + Integrin alpha-4 (Homo sapiens) (P05556 whole entry, looked up): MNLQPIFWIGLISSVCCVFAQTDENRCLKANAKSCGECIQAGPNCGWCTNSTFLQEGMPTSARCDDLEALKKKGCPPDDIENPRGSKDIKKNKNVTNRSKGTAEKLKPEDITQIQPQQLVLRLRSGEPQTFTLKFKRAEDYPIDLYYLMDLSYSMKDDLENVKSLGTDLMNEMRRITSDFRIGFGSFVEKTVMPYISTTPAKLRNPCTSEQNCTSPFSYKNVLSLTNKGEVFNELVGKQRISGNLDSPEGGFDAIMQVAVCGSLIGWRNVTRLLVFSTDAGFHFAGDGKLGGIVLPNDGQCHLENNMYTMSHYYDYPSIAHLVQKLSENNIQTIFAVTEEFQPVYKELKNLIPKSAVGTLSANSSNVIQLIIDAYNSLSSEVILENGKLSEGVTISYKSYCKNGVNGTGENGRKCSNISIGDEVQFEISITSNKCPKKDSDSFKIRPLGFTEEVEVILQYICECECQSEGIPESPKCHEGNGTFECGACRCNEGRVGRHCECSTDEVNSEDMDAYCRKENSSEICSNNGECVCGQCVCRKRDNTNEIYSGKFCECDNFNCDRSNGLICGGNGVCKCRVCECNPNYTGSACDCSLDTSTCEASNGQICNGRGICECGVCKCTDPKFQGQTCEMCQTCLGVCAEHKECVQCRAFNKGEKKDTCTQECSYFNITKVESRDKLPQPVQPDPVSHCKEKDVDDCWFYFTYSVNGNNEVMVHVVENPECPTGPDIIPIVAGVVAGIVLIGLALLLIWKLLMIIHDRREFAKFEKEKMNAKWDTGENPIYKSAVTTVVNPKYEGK
Sequence of Integrin beta-1 (Homo sapiens) + Integrin alpha-4 (Homo sapiens) (P13612 whole entry, looked up): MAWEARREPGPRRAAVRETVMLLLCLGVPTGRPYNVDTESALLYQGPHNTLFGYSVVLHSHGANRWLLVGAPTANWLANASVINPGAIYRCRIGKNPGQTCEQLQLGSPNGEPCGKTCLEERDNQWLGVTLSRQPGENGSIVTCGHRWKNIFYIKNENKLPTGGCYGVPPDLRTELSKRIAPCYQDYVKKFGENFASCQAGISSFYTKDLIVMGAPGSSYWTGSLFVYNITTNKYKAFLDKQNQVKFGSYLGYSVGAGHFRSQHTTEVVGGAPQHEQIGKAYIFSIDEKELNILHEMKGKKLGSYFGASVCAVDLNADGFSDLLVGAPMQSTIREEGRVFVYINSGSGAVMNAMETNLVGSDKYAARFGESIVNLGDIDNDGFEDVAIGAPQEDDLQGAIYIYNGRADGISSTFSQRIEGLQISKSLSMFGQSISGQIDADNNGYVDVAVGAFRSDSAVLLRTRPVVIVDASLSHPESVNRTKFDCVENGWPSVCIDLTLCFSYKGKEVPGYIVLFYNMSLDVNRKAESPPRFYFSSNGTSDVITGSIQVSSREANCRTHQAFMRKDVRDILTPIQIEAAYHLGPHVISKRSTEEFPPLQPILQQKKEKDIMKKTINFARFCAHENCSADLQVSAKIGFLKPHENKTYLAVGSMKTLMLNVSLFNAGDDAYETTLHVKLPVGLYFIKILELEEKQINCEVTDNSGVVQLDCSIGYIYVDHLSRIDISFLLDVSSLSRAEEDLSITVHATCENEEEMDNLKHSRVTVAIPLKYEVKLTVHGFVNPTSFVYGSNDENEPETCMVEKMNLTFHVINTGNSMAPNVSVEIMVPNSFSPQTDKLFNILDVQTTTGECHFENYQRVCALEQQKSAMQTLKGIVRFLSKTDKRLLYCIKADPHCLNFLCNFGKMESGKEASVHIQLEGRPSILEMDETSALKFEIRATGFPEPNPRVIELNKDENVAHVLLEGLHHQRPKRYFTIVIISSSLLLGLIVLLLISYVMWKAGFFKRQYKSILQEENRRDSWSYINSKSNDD
Sequence of AP-2 complex subunit beta (Homo sapiens) (P63010 whole entry, looked up, the tested form may be a part, one chain of several): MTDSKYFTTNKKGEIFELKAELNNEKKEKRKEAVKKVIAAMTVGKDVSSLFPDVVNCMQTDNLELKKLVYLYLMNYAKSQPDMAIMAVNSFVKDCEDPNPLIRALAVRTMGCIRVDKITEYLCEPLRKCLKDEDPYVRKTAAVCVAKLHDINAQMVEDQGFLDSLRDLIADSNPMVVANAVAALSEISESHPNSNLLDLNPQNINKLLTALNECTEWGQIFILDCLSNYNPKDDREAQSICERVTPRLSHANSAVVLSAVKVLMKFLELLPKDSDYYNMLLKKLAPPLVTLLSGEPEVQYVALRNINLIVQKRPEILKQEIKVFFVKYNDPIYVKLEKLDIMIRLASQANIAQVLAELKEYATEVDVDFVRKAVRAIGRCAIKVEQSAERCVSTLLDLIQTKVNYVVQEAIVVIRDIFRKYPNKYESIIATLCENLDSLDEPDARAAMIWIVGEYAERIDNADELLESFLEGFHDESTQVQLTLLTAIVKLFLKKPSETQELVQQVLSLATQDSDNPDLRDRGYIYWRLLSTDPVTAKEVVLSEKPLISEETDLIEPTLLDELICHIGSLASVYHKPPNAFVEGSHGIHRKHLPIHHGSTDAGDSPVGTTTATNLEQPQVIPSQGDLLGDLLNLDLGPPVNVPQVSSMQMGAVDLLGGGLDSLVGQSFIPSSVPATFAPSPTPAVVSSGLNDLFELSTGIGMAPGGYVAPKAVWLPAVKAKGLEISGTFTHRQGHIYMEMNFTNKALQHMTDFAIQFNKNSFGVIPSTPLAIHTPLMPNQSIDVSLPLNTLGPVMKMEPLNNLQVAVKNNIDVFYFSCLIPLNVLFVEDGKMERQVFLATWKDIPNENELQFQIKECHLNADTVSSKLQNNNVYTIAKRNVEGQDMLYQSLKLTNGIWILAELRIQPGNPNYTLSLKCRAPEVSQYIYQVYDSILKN

For `COC(=O)c1ccc(C(=O)OC)c(NC(=O)C(C)C)c1`, in experiment [1], the percent of DMSO control GFP is 97.8% (inactive). Further, the GFP response vs DMSO in experiment [2] is 102% (inactive); in experiment [4], 138% (inactive). For the same compound, in experiment [3], the percent response of DMSO control is 102% (inactive). For the same compound, the GFP response, % of DMSO in experiment [5] was 112% (inactive). For the same compound, in [6], the double positive events came out at 63.1%. In experiment [6], the vesicle binding response is 204% (inactive). The inhibition is -72.7% (inactive) in [7], -9.41% (inactive) in [11] and -3% (inactive) in experiment [15]. The superoxide response (% of plate) in experiment [8] is 100% (inactive). Besides, the aptamer binding inhibition in [9] is 0% (inactive). Moreover, the results for the response in experiment [10] and in experiment [12] were -13.3% (inactive) and 0.33% (inactive), respectively. The binding (% of control) in experiment [13] is 97.1% (inactive). Further, the efflux inhibition (fraction of control) in experiment [14] was 0 (inactive). Moreover, the differentiation response in experiment [16] is 0.92% (inactive).

Regarding `COc1ccc(OC(C)C(=O)Nc2ccc([N+](=O)[O-])cc2)cc1` (stereo not given), the percent of DMSO control GFP in experiment [1] is 102% (inactive). The values for the GFP response vs DMSO in experiment [2] and in experiment [4] were 107% (inactive) and 114% (inactive), respectively. In experiment [3], the percent response of DMSO control is 99.7% (inactive). Moreover, the GFP response, % of DMSO in [5] was 97.5% (inactive). In addition, in experiment [6], the double positive events is 65.7%. The vesicle binding response in [6] is 249% (inactive). Besides, the values for the inhibition in experiment [7], in experiment [11] and in experiment [15] were 0.25% (inactive), -7.72% (inactive) and 5% (inactive), respectively. For the same compound, in [8], the superoxide response (% of plate) is 103% (inactive). The aptamer binding inhibition in experiment [9] is -3% (inactive). For the same compound, the response in experiment [10] is 1.65% (inactive); in experiment [12] it was 3.86% (inactive). In addition, the binding (% of control) in [13] was 103% (inactive). In [14], the efflux inhibition (fraction of control) was -0.21 (inactive). Moreover, the differentiation response in [16] is 13% (inactive).

As to `CCOC(=O)C(NC(C)=O)C(O)c1ccc([N+](=O)[O-])cc1` (stereo not given), in [1], the percent of DMSO control GFP is 99.5% (inactive). Further, the GFP response vs DMSO in [2] is 105% (inactive); in experiment [4], 124% (inactive). The percent response of DMSO control in experiment [3] is 85.3% (inactive). Further, in experiment [5], the GFP response, % of DMSO is 99.2% (inactive). In experiment [6], the double positive events came out at 57.3%. Further, the vesicle binding response in experiment [6] is 211% (inactive). The inhibition is -3.16% (inactive) in [7], -1.65% (inactive) in [11] and 6% (inactive) in experiment [15]. Besides, the superoxide response (% of plate) in experiment [8] was 103% (inactive). In experiment [9], the aptamer binding inhibition was 0% (inactive). The response in experiment [10] is 4.84% (inactive); in [12], -1.89% (inactive). Also, the binding (% of control) in experiment [13] was 99.7% (inactive). Besides, in experiment [14], the efflux inhibition (fraction of control) was -0.21 (inactive). Moreover, the differentiation response in experiment [16] was 32.8% (inactive).

Regarding `COc1ccccc1/C=C/CN1CCN(Cc2ccc(F)cc2)C(CCO)C1` (stereo not given), in [1], the percent of DMSO control GFP was 101% (inactive). Besides, the figures for the GFP response vs DMSO in [2] and in [4] were 98.8% (inactive) and 91.6% (inactive), respectively. The percent response of DMSO control in experiment [3] was 98.2% (inactive). Moreover, the GFP response, % of DMSO in experiment [5] was 98.5% (inactive). Besides, the double positive events in experiment [6] was found to be 63.2%. Besides, the vesicle binding response in experiment [6] is 171% (inactive). Moreover, the inhibition in experiment [7] is -3.18% (inactive); in [11], -20.3% (inactive); in experiment [15] it was 8% (inactive). Moreover, the superoxide response (% of plate) in experiment [8] was 92.6% (inactive). Moreover, the aptamer binding inhibition in experiment [9] is 1% (inactive). For the same compound, the response in experiment [10] was 9.17% (inactive); in experiment [12], 0.79% (inactive). Besides, the binding (% of control) in [13] is 107% (inactive). Further, in experiment [14], the efflux inhibition (fraction of control) is -0.38 (inactive). For the same compound, in [16], the differentiation response is -3.4% (inactive).

Turning to `CC1=CC(=O)c2ccccc2C1=O`, the percent of DMSO control GFP in [1] is 101% (inactive). Further, the GFP response vs DMSO in experiment [2] is 104% (inactive); in experiment [4], 94.8% (inactive). For the same compound, the percent response of DMSO control in [3] is 94.5% (inactive). For the same compound, in experiment [5], the GFP response, % of DMSO was 91.1% (inactive). The double positive events in [6] worked out at 60.8%. The vesicle binding response in experiment [6] was 105% (inactive). The inhibition was -5.11% (inactive) in experiment [7], -9.12% (inactive) in experiment [11] and 1% (inactive) in experiment [15]. In addition, the superoxide response (% of plate) in experiment [8] is 108% (inactive). In experiment [9], the aptamer binding inhibition is 1% (inactive). In addition, the response in experiment [10] was 22.2% (inactive); in experiment [12], 1.78% (inactive). Moreover, the binding (% of control) in [13] is 102% (inactive). The efflux inhibition (fraction of control) in experiment [14] is -0.21 (inactive). Also, the differentiation response in experiment [16] is 14.4% (inactive).
